Screening results (PubChem)
AmpC inh no detg: blocks E. coli AmpC beta-lactamase in detergent-free assay. AID 485341. Potency, µM (top dose mostly 57.1 µM), for inactives: top-dose activity change, negative = inhibition, actives largely listed as inhibitors. P00811. 0.52% of 330,000 active. AmpC nitrocefin hydrolysis, absorbance 480 nm, 0.0001% Triton;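 note: potency is the fitted concentration of half-maximal effect; plate controls were no compound for no effect and no enzyme for full effect; nearly all actives have a fitted effect of over 20% in size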
Target sequence (P00811 whole entry, looked up): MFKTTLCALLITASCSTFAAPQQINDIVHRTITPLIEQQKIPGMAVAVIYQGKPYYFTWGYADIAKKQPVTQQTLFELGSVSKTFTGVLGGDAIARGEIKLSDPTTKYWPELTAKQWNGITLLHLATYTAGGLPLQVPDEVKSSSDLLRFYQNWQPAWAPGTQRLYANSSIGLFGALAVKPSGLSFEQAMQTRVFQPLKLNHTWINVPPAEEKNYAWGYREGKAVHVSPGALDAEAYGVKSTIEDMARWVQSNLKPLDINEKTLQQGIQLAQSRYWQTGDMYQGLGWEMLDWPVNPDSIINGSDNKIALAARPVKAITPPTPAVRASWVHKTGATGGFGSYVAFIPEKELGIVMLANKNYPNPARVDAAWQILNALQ
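20 mM phosphate pH 7.0 + 0.01% (detergent screen) or 0.0001% Triton X-100; 5.3 nM AmpC reagent; cpd preinc 15 min RT; nitrocefin (800 uM stock) to start; A480 q20 s × 4 min; Activity was normalised to no-enzyme and no-compound control wells.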
CHX counter-1: counter-screen for Shiga toxin inhibitors: cycloheximide protein synthesis inhibition. AID 2314. max response, %. 12% of 300,000 active. cell reporter, cycloheximide protein synthesis inhibition counterscreen; in the data active = max response mostly above about 13%, no sharp cut-off; inactive = mostly below about 14%; note: read at 38.3 µM for the half of the compounds with a filed dose; 0% is about no effect
AmpC inh detg: blocks E. coli AmpC beta-lactamase in detergent assay; Potency, µM (doses to about 114 µM), inactives show top-dose activity change, negative = inhibition, hits mostly inhibitors; AmpC hydrolysis of nitrocefin, absorbance 480 nm, 0.01% Triton; P00811; AID 485294; 0.041% of 370,000 active;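 note: potency is the fitted concentration of half-maximal effect; 0% = no-compound wells and -100% = no-enzyme wells; nearly all actives have a fitted effect of over 25% in size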
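AmpC (5.3 nM in the dispensed reagent) in 20 mM phosphate pH 7.0 with 0.01% (detergent screen) or 0.0001% Triton X-100 was preincubated with compounds for 15 min at room temperature. Nitrocefin was then added from an 800 uM solution, and hydrolysis was followed at 480 nm.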
SARS PLpro yeast: inhibitors of SARS-CoV papain-like protease in yeast; 0.19% of 330,000 active; S. cerevisiae expressing SARS-CoV PLpro, growth rescue; Potency, µM (top dose mostly 32.9 µM), without a hit: at the highest dose activity, positive = growth rescue, hits mostly activators; calls by dose curve; note: potency is the fitted concentration of half-maximal effect; 0% is about no effect; nearly all actives have a fitted effect of over 55% in size
AMA1 RON2 block: disrupts binding of P. falciparum AMA1 to RON2; 0.2% of 360,000 active; Potency, µM (highest dose often 58.2 µM), for the others: at the highest dose activity change, negative = inhibition, actives largely listed as inhibitors; AID 720542; AlphaScreen AMA1-biotinylated RON2 peptide binding;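 note: potency is the fitted concentration of half-maximal effect; 0% = vehicle wells and -100% = peptide control; nearly all actives have a fitted effect of over 45% in size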
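AMA1 (3D7) with his tag at 25 nM final met compounds first, then biotinylated RON2 peptide at 25 nM; detection used donor plus acceptor beads, 10 µg/mL apiece, read by AlphaScreen after 30 min at room temperature.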
Shiga toxin inh: blocks Shiga toxin action in Vero cells | inhibition, % at 38.7 µM | 9.2% of 290,000 active | Vero cells, Shiga toxin protein synthesis inhibition reporter; in the data active = inhibition mostly above about 28%, no sharp cut-off; inactive = mostly below about 43%; note: 0% is about no effect
CHX counter-2: counter-screen for Shiga toxin inhibitors: cycloheximide protein synthesis block; 3% of 510 active; AID 2318; Cycloheximide counterscreen, protein synthesis reporter, Shiga toxin assay; shares compounds with Shiga toxin inh; Potency, µM (highest dose often 38.3 µM), inactives show top-dose activity (activation), hits mostly activators; calls by dose curve; note: potency is the fitted concentration of half-maximal effect; 0% is about no effect
* = called active by the depositor; ? = inconclusive; . = no result shown; + = active, no number; [ ] = remark or other dose. Many of the other results were omitted from the sample, so hits are more common in it than they were. Unless noted, calls come from the whole dose curve; as a rule, active = well fitted curve in the direction sought with a large enough effect; inconclusive = small, poorly fitted or top-dose-only effect, or another doubt; inactive = no such curve, though single readings can be large; an effect the other way counts as inactive or inconclusive.

SMILES	AmpC inh no detg	CHX counter-1	AmpC inh detg	SARS PLpro yeast	AMA1 RON2 block	Shiga toxin inh	CHX counter-2
CC(=O)CSc1cc(C)nc2c(-c3ccccc3)c(C)nn12	-13%	-1	-14%	0%	-1%	-2	.
Cc1cccc(C(=O)NC(NCCc2ccccc2)C(Cl)(Cl)Cl)c1 (stereo not given)	-48%	-5	-1%	1%	40%	109*	0%
O=C(COc1ccc2ccccc2c1)NCC1CCCO1 (stereo not given)	1%	-2	-12%	-1%	11%	39*	3%
COC(=O)[C@H](Cc1ccccc1)NC(=O)N1CCCCC1C (stereo not given in full)	1%	10	?	-3%	-8%	117*	1%
Cc1cc(C)c2c(n1)sc1c(=O)n(CC(=O)c3ccccc3)cnc12	-19%	19	3%	5%	-22%	31	.
CC(C)(C)C1CCC(C(=O)OCC(=O)c2ccc[nH]2)CC1 (stereo not given)	-16%	8	?	12%	8%	27*	0%
CC1CC(C)CN(C(=O)C(NS(=O)(=O)c2ccc(Br)s2)c2ccccc2)C1 (stereo not given)	10%	9	1%	-42%	2%	+	1%
Cc1cccc(NC(=O)COC(=O)COc2ccc3c(c2)CCC3)c1	-22%	.	-2%	4%	7%	.	.
CCOC(=O)c1c(C)n(CCO)c2ccc(O)cc12	.	1	-8%	.	-3%	5	.
CS(=O)(=O)c1ccc2nc(NC(=O)CN3CCC(Cc4ccccc4)CC3)sc2c1	-12%	-6	3%	-1%	16%	8	.
Cc1cc(C)cc(NC(=O)C(OC(=O)c2ccc([N+](=O)[O-])o2)c2ccccc2)c1 (stereo not given)	-49%	-2	-5%	-14%	7%[11.6 µM]	30*	1%
CC(Oc1ccc(F)cc1Br)c1nc2ccccc2c(=O)[nH]1 (stereo not given)	-25%	-2	?	-7%	4%	71*	?
O=C(CSCc1ccccc1)N1CCN(C(=O)c2ccco2)CC1	-13%	17	-2%	20%	2%	46*	?
Cc1cccc(C(=O)Nc2scc(CC(C)C)c2C(=O)O)c1	-18%	-4	-15%	-18%	-5%	40*	1%
CN1CCN(c2ccccc2NC(=O)c2ccc(N3CCOCC3)c([N+](=O)[O-])c2)CC1	37%	2	-15%	13%	-13%	-7	.
COc1ccc(NC(=O)Nc2ccncc2)c(OC)c1	-32%	-3	-4%	-1%	0%	-15	.
O=C(NCC1CCCO1)C1CCCN(S(=O)(=O)c2ccc(F)cc2)C1 (stereo not given)	-3%	-2	3%	3%	7%	-24	.
CCOC(=O)C1(CCc2ccccc2)CCN(C2CCSCC2)CC1	-18%	1	-4%	2%	?	7	.
CCc1ccc(C(=O)c2oc3nc(C)cc(C)c3c2N)cc1	-7%	16	-10%	-1%	2%	51*	?
CNC(=O)c1cccn(Cc2ccc(C(F)(F)F)cc2)c1=O	-3%	6	8%	-3%	-3%	26*	-3%
O=C(NN=C1CCCCCC1)c1ccc(Cl)s1	-27%	10	?	-4%	51%	12	.
Cc1ccc2nc(SCC(=O)c3cc(C)n(C)c3C)[nH]c2c1	-7%	13	0%	-24%	-5%	28	.
Cc1cc(NC(=O)CSc2nc3ccsc3c(=O)n2Cc2ccccn2)n[nH]1	-25%	12	2%	-3%	12%	65*	1%
COc1ccc(-n2c(C)nc3cc(C(=O)NC4CCCCCC4)ccc32)cc1	.	.	-5%	.	.	.	.
COC(=O)c1cc(Br)c(=O)n(CCN2CCOCC2)c1	-4%	-1	3%	-4%	26%	5	.
SMILES	AmpC inh no detg	CHX counter-1	AmpC inh detg	SARS PLpro yeast	AMA1 RON2 block	Shiga toxin inh	CHX counter-2
O=C(NC1CCCCC1)c1cccc(S(=O)(=O)N2CCCCC2)c1	-16%	-2	?	2%	3%	71*	-4%
O=c1c2cnn(-c3ccc(F)cc3)c2ncn1Cc1ccccc1Cl	.	.	16%	.	.	.	.
CC(c1nc2ccccc2c(=O)[nH]1)N(C)c1ccc2ccccc2c1 (stereo not given)	-20%	-5	-13%	12%	12%	22	.
S=C(Nc1ccccc1)N1CCN(c2ccc(N3CCOCC3)nn2)CC1	-6%	-4	-4%	-1%	20%	11	.
COc1cc(C(=O)NCC(=O)OCC(=O)c2cccc3ccccc23)cc(OC)c1OC	-35%	1	4%	-8%	-17%	-7	.
CN(C)S(=O)(=O)Oc1ccsc1C(=O)Nc1ccc(Cl)c(Cl)c1	-18%	10	2%	-4%	-1%	66*	3%
COc1ccc(CS(=O)(=O)CC(C)(O)c2ccccc2)cc1 (stereo not given)	-16%	-6	-4%	0%	9%	-10	.
CCC(=O)N1CCN(c2ccc(NC(=O)c3ccc(Br)o3)cc2)CC1	-36%	3	-13%	0%	-25%	22*	7%
COc1cccc(CN2C(=O)C(C)N(C(=O)c3c(F)cccc3F)c3ccccc32)c1 (stereo not given)	-6%	3	5%	1%	-8%	17	.
COc1ccc(CNC(=S)NC2CCCCC2)cc1	-27%	14	?	1%	0%	7	.
CCCCC1(C)Nc2ccccc2-c2nc3ccccc3n21 (stereo not given)	-36%	13	-10%	-10%	28%	84*	22µM*
O=C(c1ccc(C#CC2(O)CCCCC2)cc1)N1CCN(Cc2ccccc2)CC1	136%	-2	-10%	8%	-1%	-26	.
CC(C)(C)OC(=O)C[C@@H]1C/C=C\C[C@@H](CC(=O)NCCO)C(=O)N[C@H](C(C)(C)C)COC1=O	3%	.	.	0%	-5%	.	.
CSc1nc(C)c2cc(C)oc2n1	-20%	-3	?	3%	10%	71*	-2%
COC(=O)c1ccc(-c2ncc(-c3cccc4ccccc34)o2)cc1	51%	2	-6%	1%	0%	34*	10µM*
O=C(Cn1c(NCCO)nc2ccccc21)c1ccccc1	-30%	4	4%	-1%	2%	+	0%
CCOC(=O)CN1C(=O)S/C(=C/c2cc(C)n(C)c2C)C1=O	.	.	.	.	-12%	.	.
C/C1=C\[C@@H](O)C(C(C)C)C(OC(=O)c2ccc(O)cc2)C/C(C)=C/CC1 (stereo not given in full)	.	4	.	.	.	24*	?
